Values joined by “and” are separate entries in the source; they are usually repeats but may differ in a detail not shown here. Equal entries are not always repeated. Inconclusive results are not listed. Active and inactive are the calls of the source. Unless noted, calls follow the shape of the dose curve; as a rule, active = well fitted curve in the direction sought with a large enough effect; inconclusive = small, poorly fitted or top-dose-only effect, or another doubt; inactive = no such curve, though single readings can be large; an effect the other way counts as inactive or inconclusive.
Legend:
[1] = Cell Viability - BJ (AID 421; calls by dose curve;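 also: potency is read from the fitted curve at half-maximal effect; cells exposed to compound for 40 hours at 37 °C before readout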); conditions: BJ fibroblast viability, qHTS
Outline: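 Cytotoxicity in human BJ foreskin fibroblasts is scored as loss of cellular ATP after a 40-hour exposure, measured by luciferase luminescence. Controls are DMSO and 100 uM tamoxifen.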

[2] = Cell Viability - HepG2 (AID 433; calls by dose curve;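 also: potency is read from the fitted curve at half-maximal effect; potency for ATP loss meaning cytotoxicity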); conditions: qHTS
Outline: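 HepG2 cells, 1500 per well, treated 40 hr at 37 °C in complete medium; viability from intracellular ATP by CellTiter-Glo luminescence. Normalized to DMSO and 100 uM tamoxifen; AC50 from Hill fit of qHTS concentration-response.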

[3] = Cell Viability - SK-N-SH (AID 435; calls by dose curve;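 also: potency is read from the fitted curve at half-maximal effect; compound exposure lasted 40 h at 37 °C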); conditions: SK-N-SH neuroblastoma cell viability qHTS
Outline: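 SK-N-SH neuroblastoma cells (1500/well) treated 40 h at 37 °C in complete medium; viability read as cellular ATP by CellTiter-Glo luminescence. Normalized to DMSO and 100 uM tamoxifen; AC50 from Hill fits of qHTS concentration-response.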

[4] = biological target: Mitogen-activated protein kinase 10 (Mus musculus) (UniProt Q61831); test: JNK3 AlphaScreen Assay (AID 530; active = well fitted curve in either direction with a large enough effect, not every such curve was filed as active;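 also: kinase came from lysate of stimulated human HepG2 cells; signal reports phosphorylation of biotinylated GST-cJun 1-79 at Ser73 with 10 µM ATP; % is scaled to controls: 0 for no effect and ±100 for the full control effect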)
Outline: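 Biotinylated GST-cJun(1-79) served as substrate for JNK3 in HepG2 lysates stimulated with IL-1beta and TNF-alpha. ATP was 10 uM final, pH 7.6. Ser73 phosphorylation was quantified by AlphaScreen (680 nm excitation).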

[5] = Cell Viability - HUV-EC-C (AID 542); also: % is scaled to controls: 0 for no effect and ±100 for the full control effect; nearly all actives have a fitted effect of over 35% in size
Outline: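 Concentration-dependent ATP loss in HUV-EC-C cells is the measure. Exposure lasts 40 hr at 37 °C; luminescence follows CellTiter-Glo addition, and Hill fits give AC50.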

[6] = Cell Viability - Renal Proximal Tubule (AID 545); conditions: renal proximal tubule cells viability; at 91.7 µM (top of the series), primary cells of rat origin unless noted; also: nearly all actives have a fitted effect of over 40% in size
Outline: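 Rat renal proximal tubule primary cells, 1000/well, exposed to compounds for 40 hr at 37 °C in complete medium; cellular ATP read by CellTiter-Glo luminescence. AC50 from concentration-response fitted with standard Hill equation.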

[7] = Cell Viability - Mesenchymal (AID 546);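 also: cells exposed to compound for 40 hours before reading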
Outline: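 In this qHTS cytotoxicity format, glomerulus-derived human mesenchymal kidney cells received compound for 40 hr, then luciferase-based ATP quantitation. Concentration-response data were fitted with the Hill equation.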

[8] = Cellular Toxicity (caspase-3) HepG2 (AID 654);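 also: cells exposed to compound for 16 hours before reading; 0% = DMSO alone and 100% = caspase signal from 100 µM tamoxifen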
Outline: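 Concentration-response AC50 values reflect caspase-3/7 induction in HepG2 cells after 16 hours of compound exposure, quantified by luminescence from liberated aminoluciferin and referenced to 100 uM tamoxifen as full stimulation.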

[9] = Cellular Toxicity (caspase-3) Jurkat (AID 655); conditions: Jurkat caspase-3 activation, luminescence, DMSO = 0%, tamoxifen = 100%; at 92.2 µM (top of the series);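 also: cells exposed to compound for 16 h at 37 °C before reading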
Outline: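 Jurkat cells (5000/well) in complete medium exposed 16 h at 37 C; caspase-3/7 activity read by Caspase-Glo luminescence after 20 min at room temperature. Normalized to DMSO and 100 uM tamoxifen; AC50 from Hill fits.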

[10] = Cellular Toxicity (caspase-3) HUV-EC-C (AID 656)
Outline: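 HUV-EC-C cells (1000/well) in complete medium, compound-treated 16 h at 37 °C; caspase-3/7 activity read by Caspase-Glo 3/7 luminescence. Normalized to DMSO (basal) and 100 uM tamoxifen (100%); AC50 from Hill-equation concentration-response fits.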

[11] = Cellular Toxicity (caspase-3) SHSY5Y (AID 657)
Outline: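 SH-SY5Y human neuroblastoma cells, 1500/well, exposed to compound for 16 hours at 37 °C in complete medium. Caspase-3/7 activity read by Caspase-Glo luminescence after 1 hr at room temperature, normalized to DMSO and 10 uM staurosporine; AC50 from Hill fit.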

[12] = Cellular Toxicity (caspase-3) BJ (AID 658);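 also: 0% = DMSO basal and 100% = 10 µM staurosporine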
Outline: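 Plated BJ cells (1000/well) rested 5 hr, received compound for 16 hr at 37 °C, then Caspase-Glo 3/7 reagent for 1 hr at room temperature before luminescence reading.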

[13] = Cellular Toxicity (caspase-3) MRC-5 (AID 659);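 also: 0% = DMSO basal and 100% = 10 µM staurosporine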
Outline: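 Apoptosis readout in MRC-5 cells: luciferase light generated after caspase 3/7 cleaves a peptide-aminoluciferin substrate, measured post 16 hr compound incubation at 37 °C.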

[14] = Cellular Toxicity (caspase-3) Mesangial (AID 660);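 also: cells exposed to compound for 16 h before the caspase read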
Outline: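 AC50 values come from Hill-equation fits of caspase 3/7 activation, measured as Caspase-Glo luminescence in human glomerular mesangial cells exposed to compound for 16 h at 37 °C; 100% set by 100 uM tamoxifen.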

[15] = Cellular Toxicity (caspase-3) SK-N-SH (AID 661);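 also: 0% = DMSO basal and 100% = 10 µM staurosporine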
Outline: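 Apoptosis readout in SK-N-SH neuroblastoma: Caspase-Glo 3/7 luminescence following 16 hr treatment in complete culture medium. Normalization used DMSO and 10 uM staurosporine controls.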

[16] = Cellular Toxicity (caspase-3) H-4-II-E (AID 663);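 also: cells exposed to compound for 16 hr before readout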
Outline: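 Caspase 3/7 activation measured in H-4-II-E cells in complete culture medium after 16 hr treatment at 37 °C, using luciferase-coupled substrate readout; AC50 values come from Hill-equation fits of normalized concentration-response data.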

[17] = Cellular Toxicity (caspase-3) Renal Proximal Tubule (AID 667); conditions: renal proximal tubule cells; at 91.7 µM (top of the series), primary cells freshly taken from rat, solvent-only wells 0%, staurosporine 100% unless noted;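 also: cells exposed to compound for 16 hours at 37 °C before detection; 0% = DMSO basal and 100% = 10 µM staurosporine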
Outline: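 Freshly isolated primary rat kidney proximal tubule cells, 1000/well, treated 16 hr at 37 °C, then Caspase-Glo 3/7 luminescence after 1 hr. Normalized to DMSO and 10 uM staurosporine; AC50 from Hill fit.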

[18] = qHTS assay for small molecule antagonists of retinoid X receptor alpha signaling (AID 588546; active = well fitted inhibition curve with a large enough effect in the signal ratio, with a control signal flat, not every such curve was filed as active; the % refers to the signal ratio;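 also: cells stimulated with 9-cis-retinoic acid as agonist; % is scaled to controls: 0 for no effect and ±100 for the full control effect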); conditions: HEK293T RXRa-UAS-bla, beta-lactamase ratio, antagonist mode; measured here: W530 green channel, cytotoxicity proxy
Outline: (§1)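 Beta-lactamase reporter inhibition, read as CCF4 fluorescence ratio (ex 405, em 460/530 nm) after 2 h at RT. HEK293T UAS-bla cells, 2500/well, were stimulated with 9-cis-RA at 500 or 100 nM final alongside test compound for 18 h at 37 C.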

[19] = biological target: Retinoic acid receptor RXR-alpha (Homo sapiens) (UniProt P19793); test: as above; conditions: HEK293T RXRa-UAS-bla, beta-lactamase ratio, antagonist mode
Chain of Retinoic acid receptor RXR-alpha (Homo sapiens) (P19793 whole entry, looked up): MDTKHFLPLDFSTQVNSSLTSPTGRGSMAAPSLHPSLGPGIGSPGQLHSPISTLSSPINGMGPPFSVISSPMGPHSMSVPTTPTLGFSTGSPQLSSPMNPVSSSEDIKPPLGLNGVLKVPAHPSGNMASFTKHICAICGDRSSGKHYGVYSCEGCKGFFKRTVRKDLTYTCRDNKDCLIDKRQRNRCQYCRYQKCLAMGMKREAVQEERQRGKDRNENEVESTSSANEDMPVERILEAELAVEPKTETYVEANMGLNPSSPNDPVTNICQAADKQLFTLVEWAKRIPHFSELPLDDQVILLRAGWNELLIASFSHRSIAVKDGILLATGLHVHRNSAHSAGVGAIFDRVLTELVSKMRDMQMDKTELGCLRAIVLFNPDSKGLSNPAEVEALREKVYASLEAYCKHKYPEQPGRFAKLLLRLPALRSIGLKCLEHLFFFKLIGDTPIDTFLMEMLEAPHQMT
Outline: as §1

OCC1CO1 (configuration not stated)
inactive: Potency [1] > 92 µM | Potency [2] > 92 µM | Potency [3] > 92 µM | outcome [4] | Potency [5] | activity change, negative = cytotoxicity [6] 4.62% | outcome [7] | outcome [8] | caspase-3 activation [9] 0.767% | outcome [10] | outcome [11] | outcome [12] | outcome [13] | outcome [14] | outcome [15] | outcome [16] | caspase-3 activation [17] 0.454% | max response [19] 13.7% and -0.419%
2.41% and -5.17%: max response [18]

Cc1ccc2ccccc2c1
-12.4%: max response [18]
inactive: Potency [1] > 92 µM | Potency [2] > 92 µM | Potency [3] > 92 µM | outcome [4] | Potency [5] | activity change, negative = cytotoxicity [6] -15.4% | outcome [7] | outcome [8] | caspase-3 activation [9] 1.17% | outcome [10] | outcome [11] | outcome [12] | outcome [13] | outcome [14] | outcome [15] | outcome [16] | caspase-3 activation [17] 18.4% | max response [19] -9.3%

CCCSC(=O)Cl
inactive: Potency [1] > 92 µM | Potency [2] > 92 µM | Potency [3] > 92 µM | outcome [4] | Potency [5] | activity change, negative = cytotoxicity [6] -6.97% | outcome [7] | outcome [8] | caspase-3 activation [9] 0.745% | outcome [10] | outcome [11] | outcome [12] | outcome [13] | outcome [14] | outcome [15] | outcome [16] | caspase-3 activation [17] 5.81% | max response [19] 25.6%
-2.55%: max response [18]

CC(Cl)Cl
inactive: Potency [1] > 92 µM | Potency [2] > 92 µM | Potency [3] > 92 µM | outcome [4] | Potency [5] | activity change, negative = cytotoxicity [6] -11.4% | outcome [7] | outcome [8] | caspase-3 activation [9] 1.86% | outcome [10] | outcome [11] | outcome [12] | outcome [13] | outcome [14] | outcome [15] | outcome [16] | caspase-3 activation [17] -1.5% | max response [19] 21.2%
-2.19%: max response [18]

O=C(Cl)/C=C/C(=O)Cl
-3.67%: max response [18]
inactive: Potency [1] > 92 µM | Potency [2] > 92 µM | Potency [3] > 92 µM | outcome [4] | Potency [5] | activity change, negative = cytotoxicity [6] 2.59% | outcome [7] | outcome [8] | caspase-3 activation [9] 0.334% | outcome [10] | outcome [11] | outcome [12] | outcome [13] | outcome [14] | outcome [15] | outcome [16] | caspase-3 activation [17] -3.63% | max response [19] -3.28%

Cc1cccc([N+](=O)[O-])c1
inactive: Potency [1] > 92 µM | Potency [2] > 92 µM | Potency [3] > 92 µM | outcome [4] | Potency [5] | activity change, negative = cytotoxicity [6] -7.28% | outcome [7] | outcome [8] | caspase-3 activation [9] -1.23% | outcome [10] | outcome [11] | outcome [12] | outcome [13] | outcome [14] | outcome [15] | outcome [16] | caspase-3 activation [17] 5.52% | max response [19] 4.38% and -23.2%
-5.54% and -8.46%: max response [18]

c1ccc2c(c1)CCCC2
inactive: Potency [1] > 92 µM | Potency [2] > 92 µM | Potency [3] > 92 µM | outcome [4] | Potency [5] | activity change, negative = cytotoxicity [6] -0.896% | outcome [7] | outcome [8] | caspase-3 activation [9] -0.484% | outcome [10] | outcome [11] | outcome [12] | outcome [13] | outcome [14] | outcome [15] | outcome [16] | caspase-3 activation [17] -4.18% | max response [19] 7.45%
-8.06%: max response [18]

S=C=Nc1cccc2ccccc12
-0.704%: max response [18]
inactive: Potency [1] > 92 µM | Potency [2] > 92 µM | Potency [3] > 92 µM | outcome [4] | Potency [5] | activity change, negative = cytotoxicity [6] 4.87% | outcome [7] | outcome [8] | caspase-3 activation [9] 1.77% | outcome [10] | outcome [11] | outcome [12] | outcome [13] | outcome [14] | outcome [15] | outcome [16] | caspase-3 activation [17] -4.28% | max response [19] 3.59%

— PubChem BioAssay (NCATS)
